Our source for the max response, outcome and Potency values is PubChem BioAssay (NCATS).

Each structure is given as a SMILES string. Values joined by “and” are separate entries in the source; they are usually repeats but may differ in a detail not shown here. Equal values may be shown once. Results filed as inconclusive are left out. Where a structure was tested more than once in an assay, its records may differ in their call. A number with no mark means an inactive call. Active and inactive are the calls of the source. The call rests on the fitted dose curve; in most records, active means well fitted curve in the direction sought with a large enough effect; inconclusive means small, poorly fitted or top-dose-only effect, or another doubt; inactive means no such curve, though single readings can be large; an effect the other way counts as inactive or inconclusive.

Assay [1] deals with CRL-7250. Briefly: Cytotoxic Profiling of Annotated Libraries Using Quantitative High-Throughput Screening (AID 1296008). Further: nearly all actives have a fitted effect of over 60% in size. Further: potency means the concentration at half of the fitted maximal effect. Particulars: Five cell lines viability, CellTiter-Glo ATP luminescence, 48-72 h; max response: stronger effect = lower value. The method, boiled down: (§1)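 Cells exposed to compounds for 48 or 72 hr at 37 degrees Celsius. Viability read as ATP-coupled luminescence with CellTiter-Glo after 10 min at room temperature.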
In general terms: ATP-based viability assays read luminescence as a measure of living cells.

Assay [2] has as its system HaCat. The assay is described as above. The note with it: Five cell lines viability, CellTiter-Glo ATP luminescence, 48-72 h; max response: stronger effect = lower value. Summed up:
as §1

For assay [3], the system named is KB-3-1. The assay is described as above. Particulars: Five cell lines viability, CellTiter-Glo ATP luminescence, 48-72 h; max response: stronger effect = lower value. Summed up: as §1
The subject of assay [4] is NIH3T3. Described as above. Particulars: Five cell lines viability, CellTiter-Glo ATP luminescence, 48-72 h; max response: stronger effect = lower value. Summed up: as §1
Assay [5] concerns HACAT. Briefly: qHTS assay to identify novel small-molecules to repurpose for Merkel cell carcinoma treatment (AID 1296009). Further: nearly all actives have a fitted effect of over 60% in size. Further: potency means the concentration at half of the fitted maximal effect. The note with it: MCC and control cell lines, CellTiter-Glo viability, 72 h; at 44.8 µM (top of the series) unless noted. The method, boiled down:
(§2)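 Cells were treated for 72 hr at 37 degree celsius with compounds in 8- or 11-point dose response. Viability was read by CellTiter-Glo luminescence, normalized to no-cell (cytotoxicity) and DMSO controls.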
(qHTS replaces the single test concentration by a dilution series.)

Assay [6] concerns MCC-13. Described as above. Particulars: MCC and control cell lines, CellTiter-Glo viability, 72 h; series mostly up to 46 µM. Summed up: as §2
For assay [7], the system named is MCC-26. The description is as above. Particulars: MCC and control cell lines, CellTiter-Glo viability, 72 h; series mostly up to 46 µM. The method, boiled down:
as §2

Assay [8] concerns MKL-1. The assay is described as above. The note with it: MCC and control cell lines, CellTiter-Glo viability, 72 h; series mostly up to 46 µM. The method, boiled down: as §2
Assay [9] concerns MKL-2. The description is as above. Particulars: MCC and control cell lines, CellTiter-Glo viability, 72 h; series mostly up to 46 µM. The method, boiled down: as §2
Assay [10] concerns NIH3T3. Described as above. Particulars: MCC and control cell lines, CellTiter-Glo viability, 72 h; series mostly up to 44.8 µM. The method, boiled down: as §2
For assay [11], the system named is UISO. Described as above. The note with it: MCC and control cell lines, CellTiter-Glo viability, 72 h; series mostly up to 46 µM. The method, boiled down: as §2
In assay [12] the test system is WaGa. Described as above. The note with it: MCC and control cell lines, CellTiter-Glo viability, 72 h; series mostly up to 46 µM. The method, boiled down:
as §2

Assay [13] relates to C33A. The assay can be described thus: Primary qHTS to identify gynecologic anti-cancer compounds using libraries of approved drugs and bioactive compounds (AID 1345084). Further: nearly all actives have a fitted effect of over 55% in size. The note with it: Gynecologic cancer cell panel viability, ATPlite luminescence, 48 h; series mostly up to 57.5 µM. Summed up:
(§3)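 48 h compound exposure at 37 C, 5% CO2; five-point qHTS. ATPlite luminescence readout of cell ATP.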

The subject of assay [14] is CASKI. The description is as above. Particulars: Gynecologic cancer cell panel viability, ATPlite luminescence, 48 h; series mostly up to 57.5 µM. Summed up:
as §3

Assay [15] relates to Es-2. The assay is described as above. The note with it: Gynecologic cancer cell panel viability, ATPlite luminescence, 48 h; series mostly up to 57.5 µM. The method, boiled down: as §3
For assay [16], the system named is HeLa. The description is as above. The note with it: Gynecologic cancer cell panel viability, ATPlite luminescence, 48 h; series mostly up to 57.5 µM. Summed up:
as §3

In assay [17] the test system is CAOV3. The assay is described as above. The note with it: Gynecologic cancer cell panel viability, ATPlite luminescence, 48 h; series mostly up to 57.5 µM. Summed up: as §3
Assay [18] concerns HEK293T. Briefly: qHTS assay to identify novel small-molecules to repurpose for Merkel cell carcinoma treatment (AID 1296009). Further: nearly all actives have a fitted effect of over 60% in size. Further: potency means the concentration at half of the fitted maximal effect. Particulars: MCC and control cell lines, CellTiter-Glo viability, 72 h; at 44.8 µM (top of the series) unless noted. Summed up: as §2
On the % scale 0 is the no-effect control and ±100 the full control effect.

For the molecule `CCCCN(CCCC)CC(O)c1cc(Cl)cc2c1-c1ccc(Cl)cc1C2=Cc1ccc(Cl)cc1` (stereo unspecified), the max response in [1] is -1.5%; in [3], 3.8%. The call in assay [2], in assay [4] and in [5] was inactive. Besides, the Potency result in [6], in assay [7], in assay [8], in [9], in [10] and in [11] was “inactive” throughout. Besides, the Potency result in assay [12] was “inactive”.
As for `CCOC(=O)c1c(CSc2ccccc2)n(C)c2cc(Br)c(O)c(CN(C)C)c12`, the call in [1], in [2] and in assay [5] was inactive. Moreover, the max response is -17.1% in assay [3] and -4.48% in assay [4]. Besides, the Potency result in [6], in assay [7], in assay [8], in assay [9], in [11] and in assay [12] was “inactive” each time.
As to `CN(C)CCOc1cc(-c2cn[nH]c2)ccc1NC(=O)C1COc2ccccc2O1` (stereo unspecified), the call in assay [1], in assay [2] and in [5] was inactive. The max response in [3] was -7.59% and -3.43%; in assay [4], -6.62%. The Potency result in assay [7], in [13], in [14], in [15] and in assay [16] was “inactive” throughout.
For `CC=C(C(=CC)c1ccc(O)cc1)c1ccc(O)cc1`, the values for the max response in assay [1], in [3] and in assay [4] were -2.03%, -8.73% and -13.5%, respectively. In addition, the molecule was classed as inactive in assay [2] and in [5]. Further, the Potency entry in assay [6], in [7], in assay [8], in assay [9], in assay [11] and in [12] was “inactive” throughout.
As to `Cc1cc2nc3c(=O)[nH]c(=O)nc-3n(CC(O)C(O)C(O)CO)c2cc1C` (stereo unspecified), the call in [1], in assay [2], in assay [4] and in [5] was inactive. In assay [3], the max response is 9.48%. Further, the Potency result in assay [6], in assay [7], in assay [8], in assay [9], in [10] and in [11] was “inactive” in each case. Further, the Potency result in assay [12] was “inactive”.
As to `C=C[C@@H]1CN2CCC1C[C@@H]2C(O)c1ccnc2ccc(OC)cc12` (stereo partly specified), the molecule was called inactive in assay [1], in assay [2] and in [5]. For the same molecule, the max response in assay [3] is 7.83%; in assay [4], 0.497%. The Potency result in assay [6], in assay [8], in assay [9], in assay [11] and in [12] was “inactive” throughout.
In the case of `CCn1c(-c2nonc2N)nc2cncc(CNC3CCNCC3)c21`, in assay [1], the Potency is 7.31 µM (active). Further, the max response in [2] was -17.9%; in assay [3], 3.41% and -9.32%. The call in assay [2] and in assay [5] was inactive. Further, the Potency result in assay [6], in assay [7], in assay [8], in assay [11], in assay [14] and in assay [15] was “inactive” in each case. Also, the Potency entry in assay [16] is “inactive”.
Take `CN(C)c1ccc(-c2nc3ncc(Cl)c(N4CCN(CC(=O)Nc5nccs5)CC4)c3[nH]2)cc1`: in [1], the max response was -24%. The call in assay [2] and in [3] was inactive. Moreover, the Potency in assay [3] is 2 µM (active). In addition, the outcome in [5] is “inactive [at 17.4 µM]”. The Potency result in [6], in [7], in [8], in assay [11], in assay [12] and in assay [13] was “inactive” each time. For the same molecule, the Potency entry in [17], in assay [14] and in assay [15] was “inactive” in each case.
Turning to `CCCCC(C=O)NC(=O)C(CC(C)C)NC(=O)OCc1ccccc1` (stereo unspecified), the values for the max response in assay [1], in assay [3] and in assay [4] were -8.38%, -12% and -21.8%, respectively. For the same molecule, the molecule was called inactive in [2] and in assay [5]. Also, the Potency result in assay [6], in assay [7], in assay [8], in assay [9], in assay [11] and in [12] was “inactive” throughout.
For `CN1[C@H]2CC[C@H]1CC(OC(=O)c1c[nH]c3ccccc13)C2` (stereo partly specified), the max response is -1.18% in assay [1] and 6.19% in assay [3]. In addition, the molecule was classed as inactive in [2], in assay [4] and in assay [5]. For the same molecule, the Potency entry in [6], in [7], in assay [8], in assay [9], in [10] and in [11] was “inactive” in each case. Besides, the Potency result in assay [12] is “inactive”.
For `OC[C@H]1O[C@@H](Oc2ccc(O)cc2)[C@H](O)[C@@H](O)[C@H]1O`, the max response in assay [1] was -2.9%. In addition, the molecule was classed as inactive in assay [2], in assay [3], in assay [4] and in assay [5]. The Potency entry in assay [6], in [8], in assay [9], in assay [10], in assay [11] and in [12] was “inactive” in each case.
Consider `CCOC(=O)N1CCN([N+]([O-])=NOc2cc(ON=[N+]([O-])N3CCN(C(=O)OCC)CC3)c([N+](=O)[O-])cc2[N+](=O)[O-])CC1`, for which the call in assay [1], in assay [2], in [3], in assay [4] and in assay [5] was inactive. The Potency in assay [9] is 23.5 µM (active). Besides, the Potency result in assay [10] is “inactive”.
As for `CC(C)(CO)[C@@H](O)C(=O)NCCC(=O)O`, the max response in assay [1] is 0.71%; in [3], 1.6% and 8.68%; in [4], -2.4%. The outcome in [2], in assay [5] and in assay [18] was inactive. For the same molecule, the Potency result in assay [6], in [7], in [8], in assay [9], in assay [11] and in assay [12] was “inactive” in each case.
Consider `C[C@@H](NC(=O)c1ncnc(N)c1Cl)c1ncc(C(=O)Nc2cc(C(F)(F)F)c(Cl)cn2)s1`, for which the max response is -9.83% in assay [1]; -5.83% and 1.58% in assay [4]. The result in [2], in assay [3] and in assay [5] was inactive. The Potency result in assay [6], in assay [7], in assay [8], in assay [9], in assay [11] and in assay [12] was “inactive” throughout. Further, the Potency result in assay [13], in [17], in assay [14], in assay [15] and in [16] was “inactive” each time.
With `CCCCCCOC(=O)N=C(N)c1ccc(NCc2nc3cc(C(=O)N(CCC(=O)OCC)c4ccccn4)ccc3n2C)cc1`, the figures for the max response in assay [1], in assay [3] and in assay [4] were -14.3%, 5.67% and 3.96%, respectively. For the same molecule, the outcome in assay [2] and in assay [5] was inactive. The Potency entry in assay [6], in assay [7], in assay [9], in [11] and in assay [12] was “inactive” throughout.
